Hits are enriched below; roughly 13% of the tested compounds scored in any of these assays.
Pf growth 48h – Primary qHTS for delayed death inhibitors of the malarial parasite plastid, 48 hour incubation; Potency, µM (doses to about 28.7 µM), most hits filed as inhibitors; 5.9% of 310,000 active; P. falciparum luciferase growth in erythrocytes, 48 h
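Luminescence readout; reporter = integrated firefly luciferase in P. falciparum. RBC culture at 2% hematocrit, 0.1% parasitemia final, 37 C/5% CO2; decreased signal taken as growth inhibition.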
Pf growth 96h – Primary qHTS for delayed death inhibitors of the malarial parasite plastid, 96 hour incubation; Potency, µM (doses to about 28.7 µM), actives largely listed as inhibitors; 6.9% of 320,000 active; P. falciparum luciferase reporter growth, 96 h; AID 504834, 2011
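96 h incubation, 37 C, 5% CO2, of luciferase-reporter P. falciparum-infected RBCs (2% hematocrit, 0.05% parasitemia final) with test compounds; endpoint luminescence.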
HCV inhibitor – qHTS Assay for Inhibitors of Hepatitis C Virus (HCV); AID 651820, 2012; Potency, µM (doses to about 41.8 µM), actives largely listed as inhibitors; Huh7.5.1 HCVcc-Cre infection, luciferase reporter, 44 h; 3.4% of 340,000 active
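1,000 cells/well; 4 h culture; + compound; + HCVcc-Cre (~0.5 moi); 44 h; luciferase substrate, RT 15 min; read 15 sec.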
HCMV antiviral – qHTS Assay for inhibitors of the human cytomegalovirus (HCMV); activity change, negative = inhibition, % at 57.5 µM; HFF cells, HCMV-luciferase reporter, 72 h; hits give low values; 4.5% of 410,000 active; in the data active = activity change below about -60%; inconclusive = no clear call, values can overlap the other calls; inactive = above about -39%
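Two-dose cell screen: HFF monolayers treated with compounds and infected with luciferase-expressing HCMV at 1 PFU/cell, 72 h at 37C, then lysed for luciferase measurement.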
Hits are given with their value. Unless noted, calls come from the whole dose curve; as a rule, active = well fitted inhibition curve with a large enough effect; inconclusive = small, poorly fitted or top-dose-only effect, or another doubt; inactive = no such curve, though single readings can be large or run the other way.

For CN(C)Cc1cc(C(C)(C)C)c(O)c(C(C)(C)C)c1 the results were Pf growth 48h inactive, Pf growth 96h 1µM, HCV inhibitor inactive and HCMV antiviral inactive.
For CN1C(=O)N(C)C2(c3ccccc3)NC(=O)NC12c1ccccc1 (centres undefined) the results were Pf growth 48h inactive, Pf growth 96h inconclusive, HCV inhibitor inactive and HCMV antiviral inactive.
For CCOC(=O)c1cc(-c2ccc(OC)cc2)n(CCC(=O)Nc2cccc(C(C)=O)c2)c1C the results were HCMV antiviral inactive.
Screening COc1ccccc1N1C(=O)c2ccccc2NC1c1ccncc1 (centres undefined) returned Pf growth 48h inactive, Pf growth 96h inconclusive, HCV inhibitor inactive and HCMV antiviral inactive.
For N/C(=N\OC(=O)C(c1ccccc1)c1ccccc1)c1ccncc1 the results were Pf growth 48h 2.9µM, Pf growth 96h inconclusive, HCV inhibitor inactive and HCMV antiviral inactive.
Screening COc1ccc(C2CC(=O)C3=C(C2)Nc2ccccc2NC3c2coc3ccccc3c2=O)cc1OC (centres undefined) returned Pf growth 48h 7.4µM, Pf growth 96h inactive, HCV inhibitor inactive and HCMV antiviral inactive.
Screening CCOc1ccc(C2Sc3ccccc3NC3=C2C(=O)OC3)cc1 (centres undefined) returned Pf growth 48h inactive, Pf growth 96h inconclusive, HCV inhibitor inconclusive and HCMV antiviral inactive.
CCCCn1c(=O)nc2n(-c3ccc(Br)cc3)c3ccccc3cc-2c1=O was read as HCMV antiviral inactive.
Screening Cc1cccc2sc(NC(=O)C3CCCN(S(=O)(=O)c4cccc5nonc45)C3)nc12 (centres undefined) returned Pf growth 48h 11.7µM, Pf growth 96h inconclusive, HCV inhibitor inactive and HCMV antiviral inactive.
`CCC1=Nc2cc(C(=O)NCC3CCCO3)ccc2Sc2ccc(Cl)cc21` (centres undefined) gave Pf growth 48h inconclusive, Pf growth 96h inconclusive, HCV inhibitor inconclusive and HCMV antiviral inactive.
For Cc1ccc(OCc2nnc(SCC(=O)c3cccc([N+](=O)[O-])c3)n2C)cc1 the results were Pf growth 48h inconclusive, Pf growth 96h inconclusive, HCV inhibitor 8.91µM and HCMV antiviral inactive.
For Cc1ccc(-n2nc3c(c2NC(=O)/C=C\c2ccc4c(c2)OCO4)CSC3)c(C)c1 the results were Pf growth 48h inconclusive, Pf growth 96h 13µM, HCV inhibitor inconclusive and HCMV antiviral inactive.
`Nc1cc(C(=O)O)ccc1N1CCCCCC1` gave Pf growth 48h inactive, HCV inhibitor 5.6µM and HCMV antiviral inactive.
For Cn1c(-c2ccccn2)[n+](C)c2ccccc21 the results were Pf growth 48h inactive, Pf growth 96h inactive, HCV inhibitor inactive and HCMV antiviral inactive.
CS(=O)(=O)N(C(=O)NC(=O)NC12CC3CC(CC(C3)C1)C2)C1CCCCC1 was read as Pf growth 48h inactive, Pf growth 96h inactive, HCV inhibitor inactive and HCMV antiviral -64.
Screening COc1ccc(-c2nnc(C3CCN(C(=O)c4ccccc4F)CC3)o2)cc1 returned HCMV antiviral -105.
For COc1ccc([C@@H]2[C@@H]3C(=O)N(C(C)(C)C)C(=O)[C@@H]3[C@]3(CC(C)C)C(=O)N(c4cccc(F)c4)C(=O)N23)cc1 the results were Pf growth 48h inconclusive, Pf growth 96h inconclusive, HCV inhibitor inactive and HCMV antiviral inactive.
`CCOC(=O)c1nn(-c2ccc(C)c(C)c2)c(=O)c2c(N)scc12` gave Pf growth 48h inactive, Pf growth 96h 13.1µM, HCV inhibitor 6.31µM and HCMV antiviral inactive.
Screening O=C(Nc1ccc(S(=O)(=O)NCC2CCCO2)cc1)c1ccc(Cl)cc1[N+](=O)[O-] (centres undefined) returned Pf growth 48h inconclusive, Pf growth 96h inactive, HCV inhibitor 25µM and HCMV antiviral inactive.
For O=c1c2ccccc2nc(COc2ccccc2)n1/N=C/c1ccc(O)cc1O the results were Pf growth 48h inactive, Pf growth 96h inactive, HCV inhibitor inconclusive and HCMV antiviral -96.
For CC(=O)c1ccc(N2CCN(CC(O)COC(c3ccccc3)c3ccccc3)CC2)cc1 (centres undefined) the results were Pf growth 48h inconclusive, Pf growth 96h inactive, HCV inhibitor 4µM and HCMV antiviral inactive.
`COc1cc(N/C(N)=N/c2nc(C)cc(C)n2)cc(OC)c1` gave Pf growth 48h inconclusive, Pf growth 96h 10.4µM, HCV inhibitor inactive and HCMV antiviral inconclusive.
COc1ccc(C)cc1NS(=O)(=O)c1ccc2c(c1)CCCN2C(C)=O was read as HCMV antiviral inactive.
For Cc1noc(/C=C/c2ccccn2)c1[N+](=O)[O-] the results were Pf growth 48h inconclusive, Pf growth 96h inactive, HCV inhibitor inactive and HCMV antiviral -102.5.
For Cc1ccc(Cn2c(=O)c3cccnc3n(Cc3ccc(C)cc3)c2=O)cc1 the results were HCMV antiviral inactive.
CC(C)CCNC(=O)c1ccc2c(c1)N(Cc1ccccc1F)C(=O)c1ccccc1S2=O (centres undefined) was read as HCMV antiviral inactive.

Compound activity as filed in PubChem BioAssay.
